Common to all, as to experiment: log2 ratio of Biotin-Ahx-Ub-VS probe labelling (fragment/DMSO); higher = less target engagement (more negative = stronger competition), active = hit call of the paper (q ≤ 0.05, log2 ratio ≤ -1)
Common to all, as to conditions: compound concentration: 200 uM; treatment time: 3 h

One experiment has as its target T1, USP42 (UniProt Q9H9J4).
T1 sequence (whole entry): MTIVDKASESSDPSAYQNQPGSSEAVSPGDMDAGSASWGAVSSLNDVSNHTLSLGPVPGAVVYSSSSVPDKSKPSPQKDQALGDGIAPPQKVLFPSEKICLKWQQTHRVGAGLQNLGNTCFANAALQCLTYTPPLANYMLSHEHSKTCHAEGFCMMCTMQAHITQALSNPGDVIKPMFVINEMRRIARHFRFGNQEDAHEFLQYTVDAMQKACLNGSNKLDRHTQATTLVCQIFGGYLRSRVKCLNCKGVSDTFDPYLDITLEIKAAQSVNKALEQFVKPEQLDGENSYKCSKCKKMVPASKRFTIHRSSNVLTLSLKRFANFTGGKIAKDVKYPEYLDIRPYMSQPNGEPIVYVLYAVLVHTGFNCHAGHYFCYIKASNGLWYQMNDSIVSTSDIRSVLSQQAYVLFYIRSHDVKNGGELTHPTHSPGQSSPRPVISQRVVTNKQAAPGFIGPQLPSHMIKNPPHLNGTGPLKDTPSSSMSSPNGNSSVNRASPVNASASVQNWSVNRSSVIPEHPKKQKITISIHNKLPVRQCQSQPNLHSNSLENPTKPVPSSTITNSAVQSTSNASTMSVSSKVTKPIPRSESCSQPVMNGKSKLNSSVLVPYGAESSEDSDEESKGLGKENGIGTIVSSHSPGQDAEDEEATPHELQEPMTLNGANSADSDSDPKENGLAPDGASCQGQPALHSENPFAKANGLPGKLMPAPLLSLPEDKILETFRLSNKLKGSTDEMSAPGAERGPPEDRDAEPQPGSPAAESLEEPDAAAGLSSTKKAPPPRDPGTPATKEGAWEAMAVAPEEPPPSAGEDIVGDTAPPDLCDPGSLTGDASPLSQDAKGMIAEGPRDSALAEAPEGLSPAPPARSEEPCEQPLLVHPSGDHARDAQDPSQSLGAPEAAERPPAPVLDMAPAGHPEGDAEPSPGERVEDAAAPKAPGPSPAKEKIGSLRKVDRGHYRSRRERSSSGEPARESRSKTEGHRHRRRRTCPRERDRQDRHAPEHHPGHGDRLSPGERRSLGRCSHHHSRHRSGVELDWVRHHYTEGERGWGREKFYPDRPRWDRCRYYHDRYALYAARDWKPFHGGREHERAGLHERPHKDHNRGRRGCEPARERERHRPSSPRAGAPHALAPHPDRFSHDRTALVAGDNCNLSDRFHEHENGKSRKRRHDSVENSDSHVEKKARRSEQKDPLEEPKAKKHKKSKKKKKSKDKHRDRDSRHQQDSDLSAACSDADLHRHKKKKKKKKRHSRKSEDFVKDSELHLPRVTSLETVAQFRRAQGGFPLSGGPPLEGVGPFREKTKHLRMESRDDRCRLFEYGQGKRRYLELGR
The essentials: (§1)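 HEK293T lysate (495 µg per sample, in Tris/CHAPS/IGEPAL buffer with protease inhibitors) was exposed in triplicate for 3 h to fragment at 200 µM or to vehicle, then to Biotin-Ahx-Ub-VS at 0.5 µM final for 1 h. Labelled DUBs were enriched on NeutrAvidin, digested with LysC and trypsin, and analysed by diaPASEF LC-MS/MS. Spectronaut label-free quantities were normalised to the global median, and values are average log2 ratios of fragment over vehicle from an unpaired t-test. Only proteins with ≥2 unique peptides were used.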

The next experiment addresses USP46 (UniProt P62068). The essentials: as §1
A further experiment deals with T2, USP47 (UniProt Q96K76).
T2 sequence (whole entry): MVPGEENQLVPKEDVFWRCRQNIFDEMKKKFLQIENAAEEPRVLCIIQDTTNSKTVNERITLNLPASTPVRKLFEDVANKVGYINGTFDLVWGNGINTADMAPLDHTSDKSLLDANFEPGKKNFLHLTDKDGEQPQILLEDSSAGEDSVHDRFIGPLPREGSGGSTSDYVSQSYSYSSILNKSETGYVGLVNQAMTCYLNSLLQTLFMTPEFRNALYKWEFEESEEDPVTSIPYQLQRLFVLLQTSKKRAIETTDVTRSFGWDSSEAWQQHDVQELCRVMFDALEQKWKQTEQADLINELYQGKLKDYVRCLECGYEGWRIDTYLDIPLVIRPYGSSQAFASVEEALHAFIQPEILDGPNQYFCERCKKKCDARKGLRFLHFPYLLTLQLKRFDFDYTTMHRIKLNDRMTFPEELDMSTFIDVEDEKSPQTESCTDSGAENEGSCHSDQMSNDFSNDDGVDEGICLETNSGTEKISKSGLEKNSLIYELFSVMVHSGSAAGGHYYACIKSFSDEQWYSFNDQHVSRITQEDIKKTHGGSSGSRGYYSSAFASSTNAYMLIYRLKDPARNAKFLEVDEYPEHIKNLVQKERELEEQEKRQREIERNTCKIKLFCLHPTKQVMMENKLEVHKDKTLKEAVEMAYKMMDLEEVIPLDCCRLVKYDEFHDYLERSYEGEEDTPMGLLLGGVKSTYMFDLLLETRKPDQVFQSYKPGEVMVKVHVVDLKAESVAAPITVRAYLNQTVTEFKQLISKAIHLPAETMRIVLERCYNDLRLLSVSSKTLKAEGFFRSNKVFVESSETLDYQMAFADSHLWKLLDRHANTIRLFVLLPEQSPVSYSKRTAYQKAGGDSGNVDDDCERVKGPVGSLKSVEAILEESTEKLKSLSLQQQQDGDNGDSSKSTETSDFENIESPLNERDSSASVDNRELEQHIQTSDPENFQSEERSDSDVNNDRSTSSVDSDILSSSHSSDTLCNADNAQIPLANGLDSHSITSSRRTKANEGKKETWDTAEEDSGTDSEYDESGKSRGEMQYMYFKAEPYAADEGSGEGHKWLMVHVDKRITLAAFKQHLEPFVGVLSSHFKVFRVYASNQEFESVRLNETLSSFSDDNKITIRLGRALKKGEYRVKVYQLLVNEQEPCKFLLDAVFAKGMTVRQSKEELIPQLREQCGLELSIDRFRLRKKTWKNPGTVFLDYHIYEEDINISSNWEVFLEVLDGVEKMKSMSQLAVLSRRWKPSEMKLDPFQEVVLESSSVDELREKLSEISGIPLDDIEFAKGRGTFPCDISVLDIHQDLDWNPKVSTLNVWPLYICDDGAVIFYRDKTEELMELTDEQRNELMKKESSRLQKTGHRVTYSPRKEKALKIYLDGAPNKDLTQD
The essentials: as §1

In a further experiment the target is T3, USP48 (UniProt Q86UV5).
T3 sequence (whole entry): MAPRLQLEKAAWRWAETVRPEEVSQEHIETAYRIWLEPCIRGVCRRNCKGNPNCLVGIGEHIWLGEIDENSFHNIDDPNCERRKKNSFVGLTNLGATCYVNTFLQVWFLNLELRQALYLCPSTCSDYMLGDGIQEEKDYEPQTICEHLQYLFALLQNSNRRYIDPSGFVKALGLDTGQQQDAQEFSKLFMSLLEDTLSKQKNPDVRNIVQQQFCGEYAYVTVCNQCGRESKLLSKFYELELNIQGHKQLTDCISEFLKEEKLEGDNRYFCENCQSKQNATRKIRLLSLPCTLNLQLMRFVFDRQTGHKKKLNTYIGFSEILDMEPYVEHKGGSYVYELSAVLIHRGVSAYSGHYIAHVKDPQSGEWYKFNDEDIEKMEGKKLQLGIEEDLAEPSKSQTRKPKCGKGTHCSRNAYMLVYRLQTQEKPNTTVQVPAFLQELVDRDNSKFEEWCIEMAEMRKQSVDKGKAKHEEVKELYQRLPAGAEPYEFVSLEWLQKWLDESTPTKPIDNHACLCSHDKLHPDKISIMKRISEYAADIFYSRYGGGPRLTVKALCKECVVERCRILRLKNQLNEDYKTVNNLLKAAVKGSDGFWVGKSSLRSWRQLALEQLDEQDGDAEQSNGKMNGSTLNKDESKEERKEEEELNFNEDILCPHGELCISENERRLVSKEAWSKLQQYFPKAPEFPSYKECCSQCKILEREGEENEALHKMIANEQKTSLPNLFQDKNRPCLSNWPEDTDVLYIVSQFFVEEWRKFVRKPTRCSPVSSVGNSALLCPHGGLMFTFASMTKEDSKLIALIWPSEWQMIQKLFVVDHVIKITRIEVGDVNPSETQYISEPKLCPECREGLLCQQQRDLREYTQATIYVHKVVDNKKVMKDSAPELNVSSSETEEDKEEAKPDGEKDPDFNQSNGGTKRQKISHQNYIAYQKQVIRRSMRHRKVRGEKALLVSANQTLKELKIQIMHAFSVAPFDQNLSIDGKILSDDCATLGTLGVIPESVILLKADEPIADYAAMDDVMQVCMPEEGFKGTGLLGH
The essentials: as §1

The next experiment has as its target T4, USP5 (UniProt P45974).
T4 sequence (whole entry): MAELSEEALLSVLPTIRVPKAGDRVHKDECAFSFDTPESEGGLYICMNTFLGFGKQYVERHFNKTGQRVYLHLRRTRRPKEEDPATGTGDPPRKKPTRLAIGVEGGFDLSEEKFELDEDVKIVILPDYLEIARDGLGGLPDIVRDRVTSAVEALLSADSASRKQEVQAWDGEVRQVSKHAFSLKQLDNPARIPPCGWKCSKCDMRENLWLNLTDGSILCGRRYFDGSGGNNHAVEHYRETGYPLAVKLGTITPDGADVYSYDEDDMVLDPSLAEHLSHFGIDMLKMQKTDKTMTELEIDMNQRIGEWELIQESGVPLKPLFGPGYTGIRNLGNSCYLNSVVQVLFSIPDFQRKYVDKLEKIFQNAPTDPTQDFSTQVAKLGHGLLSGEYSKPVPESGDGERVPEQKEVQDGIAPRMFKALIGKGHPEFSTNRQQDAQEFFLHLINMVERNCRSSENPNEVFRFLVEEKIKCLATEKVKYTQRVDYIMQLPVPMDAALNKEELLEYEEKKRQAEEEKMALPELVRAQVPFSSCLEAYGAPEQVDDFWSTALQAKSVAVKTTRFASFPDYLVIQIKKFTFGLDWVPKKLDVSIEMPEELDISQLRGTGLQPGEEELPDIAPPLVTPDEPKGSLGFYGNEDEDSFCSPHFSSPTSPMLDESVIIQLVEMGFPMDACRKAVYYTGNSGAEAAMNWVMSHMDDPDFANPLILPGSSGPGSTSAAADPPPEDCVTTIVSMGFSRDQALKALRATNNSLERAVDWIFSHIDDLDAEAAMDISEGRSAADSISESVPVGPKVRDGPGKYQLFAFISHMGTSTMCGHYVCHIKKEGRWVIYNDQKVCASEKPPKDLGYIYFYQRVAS
The essentials:
as §1

Another experiment addresses USP54 (UniProt Q70EL1). The essentials: as §1
Another experiment deals with USP7 (UniProt Q93009). Put shortly:
as §1

The target of a further experiment is T5, USP8 (UniProt P40818).
T5 sequence (whole entry): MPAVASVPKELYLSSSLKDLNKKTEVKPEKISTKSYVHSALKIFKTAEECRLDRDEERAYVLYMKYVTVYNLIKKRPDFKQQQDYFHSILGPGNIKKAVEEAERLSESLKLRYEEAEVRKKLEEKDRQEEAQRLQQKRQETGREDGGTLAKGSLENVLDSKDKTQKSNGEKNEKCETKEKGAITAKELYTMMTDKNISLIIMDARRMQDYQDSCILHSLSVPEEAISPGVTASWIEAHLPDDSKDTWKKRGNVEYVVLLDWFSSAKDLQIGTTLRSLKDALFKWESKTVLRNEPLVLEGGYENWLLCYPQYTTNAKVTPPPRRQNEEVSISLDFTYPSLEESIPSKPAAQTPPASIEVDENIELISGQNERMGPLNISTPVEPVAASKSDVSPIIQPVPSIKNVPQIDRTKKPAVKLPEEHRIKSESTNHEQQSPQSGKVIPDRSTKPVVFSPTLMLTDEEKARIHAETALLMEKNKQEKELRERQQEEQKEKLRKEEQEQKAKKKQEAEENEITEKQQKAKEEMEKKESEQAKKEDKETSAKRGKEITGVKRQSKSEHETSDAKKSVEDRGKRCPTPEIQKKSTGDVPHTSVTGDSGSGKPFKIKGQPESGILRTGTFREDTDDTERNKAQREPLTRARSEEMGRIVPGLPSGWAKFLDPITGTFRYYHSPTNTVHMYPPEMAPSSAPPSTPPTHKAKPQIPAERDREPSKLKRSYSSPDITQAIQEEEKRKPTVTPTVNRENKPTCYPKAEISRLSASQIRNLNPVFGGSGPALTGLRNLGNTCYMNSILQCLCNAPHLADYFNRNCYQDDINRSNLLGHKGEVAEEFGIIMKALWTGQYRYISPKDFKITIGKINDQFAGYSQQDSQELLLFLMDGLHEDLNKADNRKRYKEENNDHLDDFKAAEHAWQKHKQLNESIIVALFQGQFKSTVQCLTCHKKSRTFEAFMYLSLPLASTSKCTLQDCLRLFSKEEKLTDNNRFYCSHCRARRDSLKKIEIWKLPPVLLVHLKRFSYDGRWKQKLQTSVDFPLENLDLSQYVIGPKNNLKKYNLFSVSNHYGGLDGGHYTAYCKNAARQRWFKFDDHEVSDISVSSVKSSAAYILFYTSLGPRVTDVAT
The essentials: as §1

For another experiment, the target named is USP9X (UniProt Q93008). The essentials:
as §1

The next experiment addresses UniProt O00487. Put shortly:
as §1

Unmarked numbers belong to inactive results.

USP7, sequence (Q93009 whole entry, looked up): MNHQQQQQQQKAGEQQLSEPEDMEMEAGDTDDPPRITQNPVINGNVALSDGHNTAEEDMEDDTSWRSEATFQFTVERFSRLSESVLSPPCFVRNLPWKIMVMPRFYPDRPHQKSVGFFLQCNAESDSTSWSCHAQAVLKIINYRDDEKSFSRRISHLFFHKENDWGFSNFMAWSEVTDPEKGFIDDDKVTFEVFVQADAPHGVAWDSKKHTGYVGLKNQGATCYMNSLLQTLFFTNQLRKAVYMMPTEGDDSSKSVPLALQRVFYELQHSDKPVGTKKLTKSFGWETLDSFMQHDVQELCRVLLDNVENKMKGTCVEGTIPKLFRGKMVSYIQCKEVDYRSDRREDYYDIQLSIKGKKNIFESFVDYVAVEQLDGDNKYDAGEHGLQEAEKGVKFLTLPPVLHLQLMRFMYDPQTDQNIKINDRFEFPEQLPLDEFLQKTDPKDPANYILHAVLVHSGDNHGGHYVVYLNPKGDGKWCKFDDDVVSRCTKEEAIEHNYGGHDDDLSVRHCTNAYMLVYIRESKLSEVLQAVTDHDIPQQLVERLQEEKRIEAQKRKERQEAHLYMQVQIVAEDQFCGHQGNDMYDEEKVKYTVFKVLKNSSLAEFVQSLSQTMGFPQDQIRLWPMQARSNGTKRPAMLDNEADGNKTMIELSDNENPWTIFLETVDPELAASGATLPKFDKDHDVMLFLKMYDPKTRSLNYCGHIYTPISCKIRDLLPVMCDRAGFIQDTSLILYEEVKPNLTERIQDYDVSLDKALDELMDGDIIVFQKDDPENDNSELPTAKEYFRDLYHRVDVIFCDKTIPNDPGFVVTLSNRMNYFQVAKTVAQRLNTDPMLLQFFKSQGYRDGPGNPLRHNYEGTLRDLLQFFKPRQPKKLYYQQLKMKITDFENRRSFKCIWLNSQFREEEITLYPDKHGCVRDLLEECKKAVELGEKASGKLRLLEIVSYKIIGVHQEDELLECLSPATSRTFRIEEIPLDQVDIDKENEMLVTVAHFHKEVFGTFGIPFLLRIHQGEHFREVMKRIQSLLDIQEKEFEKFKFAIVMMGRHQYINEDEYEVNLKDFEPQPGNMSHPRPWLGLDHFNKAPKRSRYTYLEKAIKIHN
UniProt O00487, sequence (O00487 whole entry): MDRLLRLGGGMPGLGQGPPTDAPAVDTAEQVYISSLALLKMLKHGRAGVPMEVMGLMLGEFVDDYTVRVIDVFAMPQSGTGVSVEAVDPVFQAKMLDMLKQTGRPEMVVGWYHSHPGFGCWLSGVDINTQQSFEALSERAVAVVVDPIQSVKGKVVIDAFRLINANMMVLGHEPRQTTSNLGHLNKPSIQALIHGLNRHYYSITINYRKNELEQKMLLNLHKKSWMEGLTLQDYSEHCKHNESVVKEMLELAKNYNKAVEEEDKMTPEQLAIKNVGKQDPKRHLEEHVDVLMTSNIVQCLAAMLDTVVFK
USP54, sequence (Q70EL1 whole entry): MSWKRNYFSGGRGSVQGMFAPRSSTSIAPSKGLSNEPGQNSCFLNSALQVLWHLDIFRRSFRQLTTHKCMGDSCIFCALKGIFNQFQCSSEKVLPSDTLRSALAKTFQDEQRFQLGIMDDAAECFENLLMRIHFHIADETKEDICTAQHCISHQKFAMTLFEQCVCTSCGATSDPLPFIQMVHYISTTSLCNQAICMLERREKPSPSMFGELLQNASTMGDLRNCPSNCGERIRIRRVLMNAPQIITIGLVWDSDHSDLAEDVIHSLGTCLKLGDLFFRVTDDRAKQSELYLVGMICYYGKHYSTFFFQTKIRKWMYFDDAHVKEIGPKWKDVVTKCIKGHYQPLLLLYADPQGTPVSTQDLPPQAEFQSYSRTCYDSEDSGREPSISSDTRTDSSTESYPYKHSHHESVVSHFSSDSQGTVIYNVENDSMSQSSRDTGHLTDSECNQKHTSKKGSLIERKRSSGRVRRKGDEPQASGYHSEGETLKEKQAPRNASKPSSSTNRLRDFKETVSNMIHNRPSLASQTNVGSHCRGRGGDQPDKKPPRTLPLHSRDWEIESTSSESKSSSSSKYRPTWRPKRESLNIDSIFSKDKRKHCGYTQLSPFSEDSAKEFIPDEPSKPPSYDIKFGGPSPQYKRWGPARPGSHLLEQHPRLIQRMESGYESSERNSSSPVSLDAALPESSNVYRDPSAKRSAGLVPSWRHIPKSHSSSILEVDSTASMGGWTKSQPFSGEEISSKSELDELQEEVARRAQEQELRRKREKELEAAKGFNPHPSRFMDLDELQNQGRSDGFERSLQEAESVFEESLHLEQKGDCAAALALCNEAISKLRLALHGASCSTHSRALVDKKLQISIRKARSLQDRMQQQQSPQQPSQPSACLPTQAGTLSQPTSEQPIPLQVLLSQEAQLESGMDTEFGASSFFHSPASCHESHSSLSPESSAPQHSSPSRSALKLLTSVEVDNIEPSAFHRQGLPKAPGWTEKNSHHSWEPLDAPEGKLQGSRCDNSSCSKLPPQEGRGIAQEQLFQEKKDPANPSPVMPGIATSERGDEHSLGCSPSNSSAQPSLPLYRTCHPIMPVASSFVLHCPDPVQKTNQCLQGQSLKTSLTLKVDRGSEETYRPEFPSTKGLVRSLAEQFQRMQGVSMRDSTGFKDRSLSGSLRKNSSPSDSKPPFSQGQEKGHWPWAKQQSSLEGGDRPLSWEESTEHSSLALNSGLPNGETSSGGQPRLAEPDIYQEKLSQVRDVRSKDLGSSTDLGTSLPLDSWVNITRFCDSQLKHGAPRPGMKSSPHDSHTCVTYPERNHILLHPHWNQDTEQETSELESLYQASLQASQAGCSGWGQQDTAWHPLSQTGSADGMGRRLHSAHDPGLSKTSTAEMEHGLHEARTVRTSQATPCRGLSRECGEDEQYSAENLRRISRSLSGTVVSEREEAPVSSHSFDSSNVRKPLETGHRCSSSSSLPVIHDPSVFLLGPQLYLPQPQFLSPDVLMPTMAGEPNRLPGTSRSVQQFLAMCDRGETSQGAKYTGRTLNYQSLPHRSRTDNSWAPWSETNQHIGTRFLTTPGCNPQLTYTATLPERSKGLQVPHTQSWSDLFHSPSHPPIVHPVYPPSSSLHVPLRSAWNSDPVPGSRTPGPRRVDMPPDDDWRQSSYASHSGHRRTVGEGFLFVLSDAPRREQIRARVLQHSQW
USP46, sequence (P62068 whole entry): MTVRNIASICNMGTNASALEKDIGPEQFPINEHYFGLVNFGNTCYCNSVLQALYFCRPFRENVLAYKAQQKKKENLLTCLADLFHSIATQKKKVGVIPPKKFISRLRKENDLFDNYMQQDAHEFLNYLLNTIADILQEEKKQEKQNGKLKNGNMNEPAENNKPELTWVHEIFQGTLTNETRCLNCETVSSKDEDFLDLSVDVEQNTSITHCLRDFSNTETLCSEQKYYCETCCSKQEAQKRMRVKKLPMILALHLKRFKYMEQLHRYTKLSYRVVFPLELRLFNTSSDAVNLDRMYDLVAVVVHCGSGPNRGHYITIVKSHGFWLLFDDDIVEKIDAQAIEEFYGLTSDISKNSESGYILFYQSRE

With `O=C(CCl)Nc1cccc2ncccc12`, the “log2 ratio of Biotin-Ahx-Ub-VS probe labelling” value (from here on “log2 ratio”) was 0.41 with USP42; 0.096 in the experiment with USP46; 0.325 in the experiment with USP47; -0.121 in the experiment with USP48; 0.466 in the experiment with USP5; -0.107 with USP54. The “log2 ratio” value is -0.116 in the experiment with USP7, -0.176 in the experiment with USP8, -0.112 with USP9X and 0.0189 with UniProt O00487.

For `O=C(CCl)Nc1ccc(N2CCCC2=O)cc1`, the “log2 ratio” value in the experiment with USP42 was -0.131; with USP46, 0.132; with USP47, 0.214; with USP48 it was -0.192; with USP5, -0.0866; with USP54 it was 0.313. Besides, the “log2 ratio” value with USP7 was -0.0242; with USP8, 0.198; with USP9X it was 0.00968; with UniProt O00487, -0.0936.

As to `O=C(CCl)N1CCN(c2nc3ccccc3o2)CC1`, the “log2 ratio” value with USP42 was 0.952; with USP46, -0.372; with USP47, -0.362; with USP48, -0.829; in the experiment with USP5, -0.993; with USP54, -0.173. In addition, the “log2 ratio” value in the experiment with USP7 was -1.99 (active); in the experiment with USP8, -0.223; in the experiment with USP9X, -0.248; with UniProt O00487 it was -0.0834.
